# Where “and” joins values, the source holds several entries; their conditions need not be identical. Equal values may be shown once. For some of these results: Potency and affinity values are given separately. Where a structure was tested more than once in an assay, its records may differ in their call. Calls of active or inactive are those of the source. A call without a number means that no potency is given here. Unless noted, how the calls were made is not given here.
# Columns and labels:
# [1] = antimalarial activity against Dd2 strain (AID 2302;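 active means growth inhibition above 50% at the single 2 µM test dose, taken to imply half-maximal potency below 2 µM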); conditions: P. falciparum Dd2 in RBCs, LDH growth readout, 72 h; at 2 µM; stronger effect = higher value
# [2] = HepG2 cytotoxicity, primary screen, cytotoxicity control for P. falciparum antimalarial project, cell-based, ATP luminescence (AID 2303;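 active means inhibition above 50%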); conditions: HepG2 viability, 24-48 h, at 10 µM, stronger effect = higher value
# [3] = target: L-lactate dehydrogenase (Plasmodium falciparum (isolate CDC / Honduras)) (UniProt Q27743); assay: PfLDH activity inhibition – cell lysate, 3D7 strain, counter-screen for P. falciparum growth inhibition project (AID 2304); conditions: P. falciparum 3D7 crude extract, LDH APAD/NBT absorbance; at 2 µM; stronger effect = higher value
# Chain of L-lactate dehydrogenase (Plasmodium falciparum (isolate CDC / Honduras)) (Q27743 whole entry, looked up): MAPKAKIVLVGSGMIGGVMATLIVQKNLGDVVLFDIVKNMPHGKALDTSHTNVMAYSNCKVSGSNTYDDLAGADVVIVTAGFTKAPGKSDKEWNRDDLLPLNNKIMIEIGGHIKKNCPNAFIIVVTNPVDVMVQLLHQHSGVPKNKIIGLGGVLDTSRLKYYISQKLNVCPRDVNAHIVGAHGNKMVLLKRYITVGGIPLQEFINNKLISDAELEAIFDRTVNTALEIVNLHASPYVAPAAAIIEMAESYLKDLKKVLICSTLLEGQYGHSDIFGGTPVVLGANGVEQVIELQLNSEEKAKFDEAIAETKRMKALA
# [4] = inhibition of 3D7 malaria parasite growth – strain 3D7 (AID 2306); conditions: P. falciparum 3D7 erythrocytic growth, LDH absorbance, 72 h; at 2 µM; stronger effect = higher value
# [5] = target: Calcium-dependent protein kinase 1 (Plasmodium falciparum (isolate 3D7)) (UniProt P62344); assay: PfCDPK1 kinase inhibitors, biochemical, TCAMS library (AID 1159585; cut-off not given, nearly all actives have IC50 up to about 0.98 µM;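 further: inhibitors leave more ATP so luminescence rises with inhibition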); conditions: recombinant PfCDPK1, Kinase-Glo ATP depletion luminescence
# Chain of Calcium-dependent protein kinase 1 (Plasmodium falciparum (isolate 3D7)) (P62344 whole entry, looked up): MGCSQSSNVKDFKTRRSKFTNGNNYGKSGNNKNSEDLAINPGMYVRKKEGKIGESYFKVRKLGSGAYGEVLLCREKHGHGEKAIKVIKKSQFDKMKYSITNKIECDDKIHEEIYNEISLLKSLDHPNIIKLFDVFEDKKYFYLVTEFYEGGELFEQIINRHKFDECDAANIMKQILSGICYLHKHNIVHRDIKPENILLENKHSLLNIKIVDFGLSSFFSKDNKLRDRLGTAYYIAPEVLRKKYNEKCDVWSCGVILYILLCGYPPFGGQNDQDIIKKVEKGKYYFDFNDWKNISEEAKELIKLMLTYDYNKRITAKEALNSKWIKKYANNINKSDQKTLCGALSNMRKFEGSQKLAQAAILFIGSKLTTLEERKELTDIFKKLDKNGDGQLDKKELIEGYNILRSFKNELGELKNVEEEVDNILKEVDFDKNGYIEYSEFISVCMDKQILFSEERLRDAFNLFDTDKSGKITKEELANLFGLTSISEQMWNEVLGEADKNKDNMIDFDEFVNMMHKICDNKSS
# [6] = target: Plasmodium falciparum protein kinase 6 (PK6, PF3D7_1337100) (UniProt Q8IDW1); assay: PfPK6 kinase inhibitors, biochemical, TCAMS library (AID 1159586); conditions: recombinant PfPK6, Kinase-Glo ATP depletion luminescence
# Chain of Plasmodium falciparum protein kinase 6 (PK6, PF3D7_1337100) (Q8IDW1 1-305): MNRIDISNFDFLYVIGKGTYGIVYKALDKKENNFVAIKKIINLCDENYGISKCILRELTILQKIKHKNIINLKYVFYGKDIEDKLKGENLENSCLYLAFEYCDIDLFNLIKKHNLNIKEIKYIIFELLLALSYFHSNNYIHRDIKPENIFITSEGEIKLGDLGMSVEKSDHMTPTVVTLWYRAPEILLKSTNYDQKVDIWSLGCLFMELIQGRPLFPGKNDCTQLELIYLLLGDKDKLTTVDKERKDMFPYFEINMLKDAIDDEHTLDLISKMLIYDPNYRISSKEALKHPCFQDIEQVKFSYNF
# [7] = target: Protein kinase 7 (PK7), Plasmodium falciparum 3D7 (PF3D7_0213400) (UniProt Q7YTF7); assay: inhibition of Plasmodium PK7 catalytic activity – biochemical, TCAMS antimalarial set, Kinase-Glo luminescence (AID 1159587); conditions: recombinant PfPK7, Kinase-Glo ATP depletion luminescence
# Chain of Protein kinase 7 (PK7), Plasmodium falciparum 3D7 (PF3D7_0213400) (Q7YTF7 1-343): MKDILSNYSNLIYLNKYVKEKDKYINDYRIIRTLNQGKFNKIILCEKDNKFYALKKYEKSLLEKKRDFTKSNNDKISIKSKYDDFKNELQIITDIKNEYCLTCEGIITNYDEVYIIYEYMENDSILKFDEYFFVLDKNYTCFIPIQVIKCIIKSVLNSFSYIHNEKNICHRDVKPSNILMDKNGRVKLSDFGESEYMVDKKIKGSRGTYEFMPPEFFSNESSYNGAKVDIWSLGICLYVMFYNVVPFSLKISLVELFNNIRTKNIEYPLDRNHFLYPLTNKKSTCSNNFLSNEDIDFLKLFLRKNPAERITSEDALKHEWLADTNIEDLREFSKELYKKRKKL
# [8] = target: Calcium-dependent protein kinase 4 (Plasmodium falciparum (isolate 3D7)) (UniProt Q8IBS5); assay: PfCDPK4 kinase inhibitors, biochemical, TCAMS library (AID 1159588; cut-off not given, nearly all actives have IC50 up to about 0.91 µM); conditions: recombinant PfCDPK4, Kinase-Glo ATP depletion luminescence
# Chain of Calcium-dependent protein kinase 4 (Plasmodium falciparum (isolate 3D7)) (Q8IBS5 whole entry, looked up): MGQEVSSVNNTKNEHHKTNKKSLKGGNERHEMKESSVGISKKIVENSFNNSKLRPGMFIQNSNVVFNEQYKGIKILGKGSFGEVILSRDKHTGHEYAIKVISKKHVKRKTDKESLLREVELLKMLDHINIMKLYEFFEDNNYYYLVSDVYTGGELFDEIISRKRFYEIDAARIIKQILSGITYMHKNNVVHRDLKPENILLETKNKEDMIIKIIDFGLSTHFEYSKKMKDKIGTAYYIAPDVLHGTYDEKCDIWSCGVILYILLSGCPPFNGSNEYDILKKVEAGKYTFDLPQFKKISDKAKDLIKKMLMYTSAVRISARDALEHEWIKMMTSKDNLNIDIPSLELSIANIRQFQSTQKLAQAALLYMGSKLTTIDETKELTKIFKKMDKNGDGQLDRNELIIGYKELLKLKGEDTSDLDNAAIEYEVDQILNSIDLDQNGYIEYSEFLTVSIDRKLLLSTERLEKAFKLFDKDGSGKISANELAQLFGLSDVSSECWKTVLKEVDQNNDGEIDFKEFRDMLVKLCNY
SMILES,growth inhibition [1],inhibition [2],inhibition [3],growth inhibition [4],outcome [5],outcome [6],outcome [7],outcome [8]
CCCCCSc1cc(O)c(C(CNC)C(C)C)cc1OC (centres undefined),99% (active),5% (inactive),-4% (inactive),100% (active),inactive,inactive,inactive,inactive
COc1ccc2[nH]cc(C3CCN(Cc4ccc(NC(=O)c5ccc(-c6ccccc6)cc5)cc4)CC3)c2c1,72% (active),24% (inactive),-6% (inactive),101% (active),inactive,inactive,inactive,inactive
O=C(NC1CCC(CN2CCC(c3c[nH]c4ccccc34)CC2)CC1)C1(O)c2ccccc2-c2ccccc21 (centres undefined),46% (inactive),22% (inactive),-4% (inactive),85% (active),inactive,inactive,inactive,inactive
O=C(NC1CCN(CC2(c3ccc(Cl)cc3)CCC2)CC1)c1ccn[nH]1,43% (inactive),-7% (inactive),-3% (inactive),96% (active),inactive,inactive,inactive,inactive
CC(=O)N(Cc1ccccc1-c1cccc(CNCCc2ccccc2)c1)C1CCN(Cc2ccccc2)CC1,30% (inactive),19% (inactive),0% (inactive),89% (active),inactive,inactive,inactive,inactive
Cc1ccc(CC(C)NCC(O)c2cccc(Cl)c2)cc1 (centres undefined),64% (active),-4% (inactive),-1% (inactive),93% (active),inactive,inactive,inactive,inactive
O=P(O)(O)Oc1c(Br)cc(Br)cc1-c1cc(Br)cc(Br)c1O,-2% (inactive),10% (inactive),-4% (inactive),97% (active),inactive,inactive,inactive,inactive
O=C(C=Cc1ccccc1Br)NC1CCC(CN2CCC(c3c[nH]c4ccccc34)CC2)CC1 (centres undefined),32% (inactive) and 57% (active),36% (inactive) and 43% (inactive),4% (inactive),101% (active) and 102% (active),inactive,inactive,inactive,inactive
Cc1cc(N)nc2cc(CNCCc3ccccc3Br)ccc12,93% (active),47% (inactive),0% (inactive),101% (active),inactive,inactive,inactive,inactive
O=C(NC1CCN(CCc2c[nH]c3ccc(F)cc23)CC1)c1ncc(-c2ccccc2)[nH]1,69% (active),-3% (inactive),-1% (inactive),102% (active),inactive,inactive,inactive,inactive
CN1CCC(O)(c2ccc(Br)cc2)C(C(O)c2ccc(Br)cc2)C1 (centres undefined),99% (active),28% (inactive),-5% (inactive),98% (active),inactive,inactive,inactive,inactive
COc1cc(C=CC(=O)N2CCC(CN3CCC(c4c[nH]c5ccccc45)CC3)CC2)cc(OC)c1,8% (inactive),19% (inactive),4% (inactive),95% (active),inactive,inactive,inactive,inactive
CC[C@H]1CN2CC[C@H]1C[C@H]2[C@H](O)c1cc(-c2ccc(SC)cc2)nc2ccc(OC)cc12,99% (active),9% (inactive),-1% (inactive),98% (active),inactive,inactive,inactive,inactive
CC[C@H]1CN2CC[C@@H]1C[C@H]2[C@H](O)c1cc(N2CCC(O)(c3ccccc3)CC2)nc2ccc(OC)cc12,98% (active),14% (inactive),-2% (inactive),101% (active),inactive,inactive,inactive,inactive
COc1ccc(CN2CCN(CCOC(c3ccccc3)c3ccc(Cl)cc3)CC2)c(O)c1 (centres undefined),98% (active),12% (inactive),0% (inactive),99% (active),inactive,inactive,inactive,inactive
CC[C@H]1CN2CC[C@H]1C[C@H]2[C@H](O)c1cc(N2CCCC2)nc2ccc(OC)cc12,100% (active),-13% (inactive),6% (inactive),98% (active),inactive,inactive,inactive,inactive
Cc1c(C(=O)NC2CCC(CN3CCC(c4c[nH]c5ccccc45)CC3)CC2)cnn1-c1c(Cl)cc(Cl)cc1Cl (centres undefined),97% (active),53% (active),4% (inactive),100% (active),inactive,inactive,inactive,inactive
CC(C)CNCc1ccc(-c2ccc(CN(C(=O)Nc3ccccc3)C3CCN(Cc4ccccc4)CC3)cc2)cc1,61% (active),27% (inactive),-4% (inactive),101% (active),inactive,inactive,inactive,inactive
CCC(C)CN1CCC(N(C)c2cc(NC(=O)c3cccc(C)c3)ccn2)CC1 (centres undefined),14% (inactive),1% (inactive),1% (inactive),93% (active),inactive,inactive,inactive,inactive

SMILES,growth inhibition [1],inhibition [2],inhibition [3],growth inhibition [4],outcome [5],outcome [6],outcome [7],outcome [8]
COc1ccc(CC(C)NCC(O)c2cccc(Br)c2)cc1 (centres undefined),93% (active),10% (inactive),-1% (inactive),99% (active),inactive,inactive,inactive,inactive
CC(Cc1ccc(OCCCCOc2ccccc2)cc1)NCCCN1CCOCC1 (centres undefined),78% (active),98% (active),-2% (inactive),98% (active),inactive,inactive,inactive,inactive
CC[C@H]1CN2CC[C@H]1C[C@H]2[C@H](O)c1cc(-c2ccc(Cl)c(Cl)c2)nc2ccc(OC)cc12,99% (active),17% (inactive),6% (inactive),98% (active),inactive,inactive,inactive,inactive
Cc1c(C)c2c(c(C)c1O)CC[C@@](C)(C(=O)N1CCC(CN3CCC(c4c[nH]c5ccccc45)CC3)CC1)O2,90% (active),21% (inactive),3% (inactive),98% (active),inactive,inactive,inactive,inactive
COc1ccc(CCNCc2ccc3c(C)cc(N)nc3c2)cc1,69% (active),12% (inactive),0% (inactive),101% (active),inactive,inactive,inactive,inactive
Cc1cc2cc(CNCCc3ccccc3Br)ccc2nc1N,91% (active),31% (inactive),-1% (inactive),98% (active),inactive,inactive,inactive,inactive
Cc1ccc(CC(C)NCC(O)c2cccc([N+](=O)[O-])c2)cc1 (centres undefined),85% (active),-6% (inactive),-2% (inactive),97% (active),inactive,inactive,inactive,inactive
Oc1ccc(CN2CCN(CCOC(c3ccccc3)c3ccccc3)CC2)cc1Cl,77% (active),7% (inactive),1% (inactive),98% (active),inactive,inactive,inactive,inactive
CC[C@H]1CN2CC[C@H]1C[C@H]2[C@H](O)c1cc(N2CCC3CCCCC3C2)nc2ccc(OC)cc12 (some centres undefined),99% (active),50% (active),-4% (inactive),100% (active),inactive,inactive,inactive,inactive
CC(=O)C1(c2ccccc2)CCN(CCC2(c3ccc(Cl)c(Cl)c3)CN(C(=O)C3CCCCC3)CCO2)CC1 (centres undefined),99% (active),3% (inactive),-2% (inactive),100% (active),inactive,inactive,inactive,inactive
COc1ccccc1CC(C)NCC(O)c1cccc(Cl)c1 (centres undefined),98% (active),13% (inactive),-6% (inactive),97% (active),inactive,inactive,inactive,inactive
CC(Cc1ccc(OCCOc2ccccc2)cc1)NCC(O)c1cccc(C(F)(F)F)c1 (centres undefined),76% (active),16% (inactive),-6% (inactive),91% (active),inactive,inactive,inactive,inactive
CC(Cc1ccc(OCCCCOc2ccccc2)cc1)NCCCc1nc2ccccc2[nH]1 (centres undefined),67% (active),99% (active),3% (inactive),97% (active),inactive,inactive,inactive,inactive
O=C(/C=C/c1cc(F)c(F)cc1F)N1CCC(CN2CCC(c3c[nH]c4ccccc34)CC2)CC1,3% (inactive),26% (inactive),1% (inactive),93% (active),inactive,inactive,inactive,inactive
Cc1ccc(C[C@@H](C)NC[C@H](O)c2cccc(C(F)(F)F)c2)cc1,79% (active) and 97% (active),10% (inactive) and 6% (inactive),-4% (inactive) and 1% (inactive),101% (active) and 99% (active),inactive,inactive,inactive,inactive
CN(C)c1cccc(NC(=O)N[C@H]2N=C(c3ccccc3)c3ccccc3N(CC(=O)N3CCCC3)C2=O)c1,98% (active),-5% (inactive),-4% (inactive),98% (active),inactive,inactive,inactive,inactive
N#Cc1ccc(N(CC(=O)NCCc2ccccc2)CC2CC2)c2ccccc12,48% (inactive),0% (inactive),-3% (inactive),99% (active),inactive,inactive,inactive,inactive
COCC(=O)N(Cc1ccccc1-c1ccc(CNCCc2ccccc2)cc1)C1CCN(Cc2ccccc2)CC1,86% (active),39% (inactive),1% (inactive),94% (active),inactive,inactive,inactive,inactive
Fc1ccc2[nH]cc(CCN3CCC(CNCc4ccccc4)CC3)c2c1,94% (active),67% (active),4% (inactive),100% (active),inactive,inactive,inactive,inactive
